The supplement of paper PMC11001985

compound: C#CCNC(=O)CCSSCCC(=O)NCCc1ccc(C=O)c(C=O)c1; assay: lysine labeling ratio R10:1 (500 µM / 50 µM probe), SILAC-ABPP in living cells; higher = lower intrinsic lysine reactivity toward the probe, active = 2 or less; settings: HeLa; probe concentrations 500 vs 50 µM
Summary of the method: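 In PBS at room temperature, living HeLa cells grown with SILAC light or heavy labels were treated with 50 µM or 500 µM of an alkyne-tagged, disulfide-linked lysine probe, with label swaps in both directions. Analysis was by LC-MS/MS on a TIMS-TOF Pro after click to biotin-azide, neutravidin capture and DTT release. For each lysine, R is the median across forward and reverse replicates of the filtered median high-probe/low-probe MS1 peptide ratio, capped at 20.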

Chain of UniProt Q13813 (Q13813 whole entry): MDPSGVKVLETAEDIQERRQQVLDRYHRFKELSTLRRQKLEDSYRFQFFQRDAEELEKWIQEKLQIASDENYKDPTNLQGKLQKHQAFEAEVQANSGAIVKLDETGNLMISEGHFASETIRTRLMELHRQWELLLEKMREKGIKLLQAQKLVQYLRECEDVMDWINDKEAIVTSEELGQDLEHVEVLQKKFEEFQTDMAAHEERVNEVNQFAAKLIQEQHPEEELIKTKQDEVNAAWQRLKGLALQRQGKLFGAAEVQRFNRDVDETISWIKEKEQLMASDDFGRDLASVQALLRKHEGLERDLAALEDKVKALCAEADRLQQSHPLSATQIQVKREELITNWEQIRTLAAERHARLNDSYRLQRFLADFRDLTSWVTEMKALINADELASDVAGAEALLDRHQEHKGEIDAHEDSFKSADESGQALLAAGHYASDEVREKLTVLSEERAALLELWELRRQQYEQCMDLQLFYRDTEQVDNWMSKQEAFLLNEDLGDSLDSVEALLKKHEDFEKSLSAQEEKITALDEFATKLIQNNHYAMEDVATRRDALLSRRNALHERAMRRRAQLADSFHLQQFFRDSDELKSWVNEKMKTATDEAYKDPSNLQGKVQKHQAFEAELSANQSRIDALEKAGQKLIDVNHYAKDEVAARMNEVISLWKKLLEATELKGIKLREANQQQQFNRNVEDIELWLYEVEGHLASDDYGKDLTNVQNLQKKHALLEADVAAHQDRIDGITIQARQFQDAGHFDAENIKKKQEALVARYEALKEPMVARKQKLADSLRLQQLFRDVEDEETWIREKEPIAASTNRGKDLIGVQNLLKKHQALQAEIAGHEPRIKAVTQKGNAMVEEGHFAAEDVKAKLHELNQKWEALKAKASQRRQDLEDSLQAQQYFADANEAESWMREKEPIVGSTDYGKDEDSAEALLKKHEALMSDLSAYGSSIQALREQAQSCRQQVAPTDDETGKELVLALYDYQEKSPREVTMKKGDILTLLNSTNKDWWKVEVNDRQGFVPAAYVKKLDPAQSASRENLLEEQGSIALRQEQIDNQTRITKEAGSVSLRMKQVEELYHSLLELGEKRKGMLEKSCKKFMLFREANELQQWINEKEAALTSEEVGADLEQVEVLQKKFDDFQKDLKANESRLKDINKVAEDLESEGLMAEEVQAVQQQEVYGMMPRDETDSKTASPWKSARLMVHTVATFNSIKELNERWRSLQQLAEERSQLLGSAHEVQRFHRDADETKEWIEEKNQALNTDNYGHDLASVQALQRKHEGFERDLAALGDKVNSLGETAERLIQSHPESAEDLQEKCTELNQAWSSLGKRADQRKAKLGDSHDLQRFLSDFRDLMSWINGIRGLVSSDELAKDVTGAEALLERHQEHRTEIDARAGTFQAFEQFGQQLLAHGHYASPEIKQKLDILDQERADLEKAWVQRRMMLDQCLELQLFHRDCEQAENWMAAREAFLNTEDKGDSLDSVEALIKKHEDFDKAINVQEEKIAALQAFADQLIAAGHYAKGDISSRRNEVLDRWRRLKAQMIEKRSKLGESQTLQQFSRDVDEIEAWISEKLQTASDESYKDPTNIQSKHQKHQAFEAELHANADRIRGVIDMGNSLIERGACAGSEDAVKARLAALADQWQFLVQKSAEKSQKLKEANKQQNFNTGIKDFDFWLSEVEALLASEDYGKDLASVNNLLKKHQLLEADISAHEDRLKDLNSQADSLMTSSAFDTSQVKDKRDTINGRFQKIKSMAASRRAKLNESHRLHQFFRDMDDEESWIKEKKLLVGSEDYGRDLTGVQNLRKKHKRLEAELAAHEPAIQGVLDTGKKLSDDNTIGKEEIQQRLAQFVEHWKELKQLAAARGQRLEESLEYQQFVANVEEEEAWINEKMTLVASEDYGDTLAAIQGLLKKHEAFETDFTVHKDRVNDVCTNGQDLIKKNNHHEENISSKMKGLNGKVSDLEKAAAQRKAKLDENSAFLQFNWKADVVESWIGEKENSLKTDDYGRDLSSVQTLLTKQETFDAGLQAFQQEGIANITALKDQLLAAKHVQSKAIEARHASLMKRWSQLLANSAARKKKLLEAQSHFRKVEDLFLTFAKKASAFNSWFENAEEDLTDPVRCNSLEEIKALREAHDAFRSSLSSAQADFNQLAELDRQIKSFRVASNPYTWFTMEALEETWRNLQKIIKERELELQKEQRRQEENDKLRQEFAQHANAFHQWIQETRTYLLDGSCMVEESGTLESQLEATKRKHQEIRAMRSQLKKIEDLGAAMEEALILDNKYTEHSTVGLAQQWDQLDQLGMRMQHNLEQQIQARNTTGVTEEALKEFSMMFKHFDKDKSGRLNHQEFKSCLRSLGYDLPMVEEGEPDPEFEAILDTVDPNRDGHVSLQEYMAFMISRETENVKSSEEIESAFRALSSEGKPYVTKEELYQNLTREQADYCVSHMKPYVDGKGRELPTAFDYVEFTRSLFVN
Chain of UniProt O00264 (O00264 whole entry): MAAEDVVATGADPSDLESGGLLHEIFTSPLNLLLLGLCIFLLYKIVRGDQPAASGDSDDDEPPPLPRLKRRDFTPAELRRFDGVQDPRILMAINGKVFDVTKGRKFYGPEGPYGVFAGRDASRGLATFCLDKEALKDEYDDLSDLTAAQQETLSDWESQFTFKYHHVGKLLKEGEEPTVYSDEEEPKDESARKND
Chain of UniProt Q9HB71 (Q9HB71 whole entry): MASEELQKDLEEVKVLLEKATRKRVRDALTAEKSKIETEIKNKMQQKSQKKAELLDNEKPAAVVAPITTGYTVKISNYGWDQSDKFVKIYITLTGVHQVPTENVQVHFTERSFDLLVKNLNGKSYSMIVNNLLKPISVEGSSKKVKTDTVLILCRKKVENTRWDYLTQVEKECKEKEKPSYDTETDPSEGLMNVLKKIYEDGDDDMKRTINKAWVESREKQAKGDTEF
Chain of UniProt Q9UII2 (Q9UII2 whole entry): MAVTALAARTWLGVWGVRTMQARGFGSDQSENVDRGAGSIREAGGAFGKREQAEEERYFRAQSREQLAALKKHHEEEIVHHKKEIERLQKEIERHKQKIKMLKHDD
Chain of UniProt P38646 (P38646 whole entry): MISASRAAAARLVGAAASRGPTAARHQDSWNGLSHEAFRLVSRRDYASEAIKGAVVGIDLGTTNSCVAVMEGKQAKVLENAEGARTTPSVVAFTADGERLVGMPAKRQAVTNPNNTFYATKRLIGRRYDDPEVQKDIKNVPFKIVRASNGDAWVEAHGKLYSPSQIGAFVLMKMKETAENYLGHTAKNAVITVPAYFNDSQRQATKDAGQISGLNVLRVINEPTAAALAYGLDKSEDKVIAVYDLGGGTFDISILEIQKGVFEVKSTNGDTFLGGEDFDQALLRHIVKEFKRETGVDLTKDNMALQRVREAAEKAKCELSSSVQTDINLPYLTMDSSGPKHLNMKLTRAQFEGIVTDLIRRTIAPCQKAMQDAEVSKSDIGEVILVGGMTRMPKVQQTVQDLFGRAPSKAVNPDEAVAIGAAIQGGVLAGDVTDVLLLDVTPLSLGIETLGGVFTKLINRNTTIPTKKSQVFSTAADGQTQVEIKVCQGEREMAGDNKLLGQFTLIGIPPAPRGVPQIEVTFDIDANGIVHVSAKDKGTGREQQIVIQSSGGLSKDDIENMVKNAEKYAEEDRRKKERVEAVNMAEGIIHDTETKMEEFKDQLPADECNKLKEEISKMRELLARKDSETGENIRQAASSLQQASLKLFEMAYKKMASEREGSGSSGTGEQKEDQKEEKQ
Chain of UniProt P12956 (P12956 whole entry): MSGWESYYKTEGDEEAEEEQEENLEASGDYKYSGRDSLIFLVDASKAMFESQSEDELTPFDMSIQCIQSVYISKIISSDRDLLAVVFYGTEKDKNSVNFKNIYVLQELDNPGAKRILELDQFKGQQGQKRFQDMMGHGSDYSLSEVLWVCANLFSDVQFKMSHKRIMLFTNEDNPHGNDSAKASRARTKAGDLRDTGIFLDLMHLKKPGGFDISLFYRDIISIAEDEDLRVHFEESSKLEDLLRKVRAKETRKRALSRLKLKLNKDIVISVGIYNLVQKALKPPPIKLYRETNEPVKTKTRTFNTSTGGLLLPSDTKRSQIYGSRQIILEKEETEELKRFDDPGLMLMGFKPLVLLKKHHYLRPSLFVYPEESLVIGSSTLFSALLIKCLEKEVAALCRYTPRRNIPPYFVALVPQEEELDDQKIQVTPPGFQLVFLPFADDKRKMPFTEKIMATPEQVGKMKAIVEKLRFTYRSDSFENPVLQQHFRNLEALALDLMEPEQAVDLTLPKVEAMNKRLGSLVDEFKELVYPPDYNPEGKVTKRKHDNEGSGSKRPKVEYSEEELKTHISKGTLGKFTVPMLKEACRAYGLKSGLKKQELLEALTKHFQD
Chain of UniProt P13010 (P13010 whole entry): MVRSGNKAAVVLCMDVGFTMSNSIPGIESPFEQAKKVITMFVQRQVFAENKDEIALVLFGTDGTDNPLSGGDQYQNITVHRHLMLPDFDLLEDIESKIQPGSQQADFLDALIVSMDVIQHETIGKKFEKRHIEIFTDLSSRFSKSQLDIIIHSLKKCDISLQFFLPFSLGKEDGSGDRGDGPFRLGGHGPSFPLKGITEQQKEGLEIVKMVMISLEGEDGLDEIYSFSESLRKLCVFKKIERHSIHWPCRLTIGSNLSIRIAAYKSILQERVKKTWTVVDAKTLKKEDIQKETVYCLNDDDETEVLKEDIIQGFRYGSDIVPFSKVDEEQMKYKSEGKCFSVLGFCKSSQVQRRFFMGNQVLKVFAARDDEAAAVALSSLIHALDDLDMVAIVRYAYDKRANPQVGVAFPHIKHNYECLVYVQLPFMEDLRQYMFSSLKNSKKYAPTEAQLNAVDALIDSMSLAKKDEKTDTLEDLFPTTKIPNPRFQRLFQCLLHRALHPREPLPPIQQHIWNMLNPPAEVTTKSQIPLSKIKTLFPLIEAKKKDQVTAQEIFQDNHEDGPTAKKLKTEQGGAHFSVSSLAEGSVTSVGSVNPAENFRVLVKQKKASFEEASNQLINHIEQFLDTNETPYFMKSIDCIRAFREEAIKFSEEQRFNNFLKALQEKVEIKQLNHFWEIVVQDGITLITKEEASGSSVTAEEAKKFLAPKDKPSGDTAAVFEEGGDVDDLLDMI

Lysine labeling ratio R10:1, inactive:
APP (lysine site: K522) (UniProt P05067) 5.65, FLNA (lysine site: K523) (UniProt P21333) 3.84, VTN (lysine site: K194) (UniProt P04004) 16.5, HSPA8 (lysine site: K512) (UniProt P11142) 7.92, TFRC (lysine site: K180) (UniProt P02786) 2.39, PGRMC1 (lysine site: K105) (UniProt O00264) 2.63, UniProt Q32P28 (lysine site: K662) 5.32, UniProt P08727 (lysine site: K398) 2.38, SPTAN1 (lysine site: K2184) (UniProt Q13813) 5.14, UniProt Q9UII2 (lysine site: K90) 6.67, RPL10A (lysine site: K196) (UniProt P62906) 2.81, CYR61 (lysine site: K208) (UniProt O00622) 2.96, COL5A1 (lysine site: K905) (UniProt P20908) 3.42, XRCC5 (lysine site: K36) (UniProt P13010) 2.42, DCTN2 (lysine site: K175) (UniProt Q13561) 2.59, ATAD3B (lysine site: K214) (UniProt Q5T9A4) 2.61, BPTF (lysine site: K609) (UniProt Q12830) 8.91, PSME2 (lysine site: K15) (UniProt Q9UL46) 6.45, FOLR1 (lysine site: K46) (UniProt P15328) 12.6, RPSA (lysine site: K89) (UniProt P08865) 4.12, XRCC6 (lysine site: K189) (UniProt P12956) 4, UniProt P62277 (lysine site: K70) 6.69, CCT8 (lysine site: K20) (UniProt P50990) 2.11, SLC39A6 (lysine site: K156) (UniProt Q13433) 3.23

Lysine labeling ratio R10:1, active:
CACYBP (lysine site: K223) (UniProt Q9HB71) 1.74, VAPA (lysine site: K180) (UniProt Q9P0L0) 1.96, SPTAN1 (lysine site: K1546) (UniProt Q13813) 0.8, HSPA9 (lysine site: K121) (UniProt P38646) 1.51, HNRNPU (lysine site: K31) (UniProt Q00839) 1.72, BCAP31 (lysine site: K204) (UniProt P51572) 1.82, ARL6IP5 (lysine site: K31) (UniProt O75915) 0.953, ITGAV (lysine site: K581) (UniProt P06756) 0.709, RDX (lysine site: K371) (UniProt P35241) 1.33, ANPEP (lysine site: K379) (UniProt P15144) 0.5, LAMB1 (lysine site: K1778) (UniProt P07942) 1.01, CTNNA1 (lysine site: K199) (UniProt P35221) 1.43, UniProt Q8WXI7 (lysine site: K10462) 1.27, SCARB1 (lysine site: K288) (UniProt Q8WTV0) 0.704, RPS19 (lysine site: K144) (UniProt P39019) 1.75, EPRS (lysine site: K360) (UniProt P07814) 1.77
